Rab9 prom act: activators of Rab9 promoter | Huh7 Rab9 promoter-luciferase reporter, luminescence, 24 h | Potency, µM (doses to about 9.22 µM), for the others: at the highest dose activation, negative = inhibition, most hits filed as activators | 320,000 compounds, 2.8% hits; note: % of control where 0% means no effect; nearly all actives have a fitted effect of over 60% in size
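Cell-based reporter: Huh7 stable for Rab9 promoter-driven luciferase, plated in reduced-serum medium with 10% FBS at 1500 cells/well, compound-treated 24 h at 37 °C, luminescence read after 10 min reagent.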
NPC1 promoter act: activates the NPC1 promoter; Huh7 NPC1 promoter luciferase reporter, 24 h; 320,000 compounds, 2.4% hits; Potency, µM (titrated, usually from 9.22 µM), inactives show at the top dose activation, actives largely listed as activators; AID 485313; note: % of control where 0% means no effect; nearly all actives have a fitted effect of over 60% in size
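Stably transfected Huh7 (NPC1 promoter→luciferase), 1500 cells/well in Opti-MEM + 10% FBS, 2 h settle, then compound 24 h at 37 °C. Luminescence after 10 min with Amplite reagent.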
SMN2 splice enh: SMN2 splice variant enhancement. HEK293 SMN2-luciferase splicing reporter, luminescence, 30-36 h. 210,000 compounds, 2.8% hits. Potency, µM (doses to about 46.1 µM), for inactives: at the highest dose activity change, positive = activation, most hits filed as activators. AID 1458; note: % of control where 0% means no effect; nearly all actives have a fitted effect of over 55% in size
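HEK293 cells carry an SMN2 minigene-luciferase reporter in which exon 7 inclusion puts luciferase in frame. Cells were seeded at 2000 cells/well, attached for 10-12 hours, then exposed to compounds for 30-36 hours at 37C before ONE-Glo luminescence.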
FLuc modulator: counter-screen for miR-21 project: firefly luciferase inhibitors or activators | P08659 | purified FLuc, Km substrates, luminescence inhibition | Potency, µM (top dose mostly 57.5 µM), without a hit: at the highest dose activity change, negative = inhibition, hits mostly inhibitors | 360,000 compounds, 6.9% hits | AID 588342;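 note: plate controls were vehicle for no effect and reference inhibitor for full effect; nearly all actives have a fitted effect of over 55% in size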
Target sequence (P08659 whole entry, looked up): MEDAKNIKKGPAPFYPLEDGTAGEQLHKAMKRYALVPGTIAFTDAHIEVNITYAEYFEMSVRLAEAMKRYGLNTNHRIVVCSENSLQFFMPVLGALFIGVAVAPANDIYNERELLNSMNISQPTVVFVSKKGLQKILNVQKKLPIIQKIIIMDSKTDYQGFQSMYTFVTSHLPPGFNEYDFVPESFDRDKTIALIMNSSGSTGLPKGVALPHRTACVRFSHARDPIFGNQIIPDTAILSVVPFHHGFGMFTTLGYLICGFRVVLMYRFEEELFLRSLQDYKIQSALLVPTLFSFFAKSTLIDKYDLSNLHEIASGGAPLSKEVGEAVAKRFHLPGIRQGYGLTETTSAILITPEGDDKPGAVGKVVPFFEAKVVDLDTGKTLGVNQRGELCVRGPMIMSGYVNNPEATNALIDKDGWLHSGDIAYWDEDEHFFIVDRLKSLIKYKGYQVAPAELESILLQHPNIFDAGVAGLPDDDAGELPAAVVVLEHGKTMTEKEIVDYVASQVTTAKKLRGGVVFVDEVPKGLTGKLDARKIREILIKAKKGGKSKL
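Purified P. pyralis luciferase, 10 nM final, with Km-level 10 uM D-luciferin and 10 uM ATP in 50 mM Tris acetate pH 7.5, 10 mM Mg acetate, 0.01% Tween-20, 0.05% BSA; 6-point qHTS titration about 60 µM downward; luminescence read.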
ELG1 genotox: inducers of genotoxicity in HEK293T ELG1-luciferase cells; 330,000 compounds, 1.3% hits; Potency, µM (doses to about 46 µM), for inactives: at the top dose activity change, positive = activation, usual class: activators; HEK293T ELG1-luciferase reporter, luminescence, 16 h; note: % of control where 0% means no effect; nearly all actives have a fitted effect of over 60% in size
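DMSO vehicle served as control against compound-treated ELG1-luciferase HEK293T cells; exposure lasted 16 hr at 37 °C and 5% CO2, followed by ONE-Glo luminescence detection after 30 min.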
ELG1 DNA repair: inhibitors of ELG1-dependent DNA repair in HEK293T cells. HEK293T ELG1-luciferase reporter, luminescence, 16 h; DNA damage induced by 5-fluorouridine. Potency, µM (titrated, usually from 46.1 µM), without a hit: at the highest dose activity change, negative = inhibition, usual class: inhibitors. 330,000 compounds, 2.3% hits. AID 504467; note: % is set by controls: 0 for no effect and ±100 for the full control effect; nearly all actives have a fitted effect of over 55% in size
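5-Fluorouridine DNA damage + compound/DMSO, 2,000 cells/well, 16 h, 37 °C/5% CO2. ONE-Glo, 30 min RT, luminescence. Readout = decrease in reporter signal.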
Starred values were filed as active, the others as inactive; ? = inconclusive; · = no result shown; [ ] = dose if it differs, or a comment. In the library only some 9.3% were active in any assay of this set; here they are far more common. Calls come from the whole dose curve; as a rule, active = well fitted curve in the direction sought with a large enough effect; inconclusive = small, poorly fitted or top-dose-only effect, or another doubt; inactive = no such curve, though single readings can be large; an effect the other way counts as inactive or inconclusive. Potency is the fitted concentration of half-maximal effect.

SMILES | Rab9 prom act | NPC1 promoter act | SMN2 splice enh | FLuc modulator | ELG1 genotox | ELG1 DNA repair
Cc1cccc2cc(CN(CCCO)C(=O)Nc3ccc(Cl)cc3)c(=O)[nH]c12 | 2.9% | -2.8% | -11.3% | ? | 1.7% | 20.6µM*
Nc1ncnc(SCc2c(F)cccc2Cl)n1 | 2.4% | -2.6% | · | -1.4% | 7.2% | ?
CCN(CC)S(=O)(=O)c1ccc(C(=O)NNc2nc(-c3ccccc3)c3cc(Br)ccc3n2)cc1 | -2.4% | -2.9% | -25.3% | 6.3% | -8.8% | 23.1µM*
O=C(Nc1ccncc1)c1cc(S(=O)(=O)N2CCCCC2)ccc1Cl | -0.4% | 5.8% | · | -1.5% | -3.8% | -29.8%
CC(C)CCN1CN(S(=O)(=O)c2cccs2)c2nc3ccccc3nc21 | -1.1% | 9.1% | -3.9% | 0.7% | 10.8% | 16.2%
COc1ccc(/C=C/C(=O)N(C)Cc2cccs2)cc1S(=O)(=O)N1CCOCC1 | 19.9% | 1.3% | 3.4% | -2.8% | -0.5% | -17.7%
Cc1cc2ccccn2c1C(=O)Nc1ccccc1 | ? | 27.5% | ? | 10.7µM* | ? | ?
O=C(O)CCC(=O)Nc1cccc2cccnc12 | 1.6% | -6.6% | · | 3.9% | -0.9% | 7.4%
O=C(O)c1ccc(NC(=O)c2cn(-c3ccccc3)nc2-c2cccc(Cl)c2)cc1 | -1.2% | -5.9% | · | 3.79µM* | -0.5% | -4.2%
CC(C)c1nnc(NC(=O)c2cccc(NC(=O)C(F)(F)F)c2)s1 | 1.26µM* | 3.55µM* | 14.1µM* | 21.3µM* | ? | ?
Cc1ccc(NC(=O)c2ncn(-c3ccccc3)n2)c(Cl)c1 | · | · | 20.0% | ? | · | ·
CCOc1ccccc1N1CC(O)=C(c2nc3ccccc3s2)C1=N | -25.3% | -30.2% | -23.0% | -12.9% | -18.2% | 16.4µM*
CCOC(=O)Cc1csc(NC(=O)COc2ccc3c(c2)CCC3)n1 | 0.4% | -0.7% | · | 12µM* | 4.1% | 7.1%
O=C(Nc1nnc(S(=O)(=O)N2CCOCC2)s1)c1ccccc1 | ? | 18.9% | · | ? | 7.6% | ?
CC(=O)c1ccc(NC(=O)CCc2c(C)nn(-c3ccc(N4CCOCC4)nn3)c2C)cc1 | ? | ? | · | 16.9µM* | 1.0%[9.26 µM] | ?
Cc1ccc(S(=O)(=O)NC(C)C(=O)N2CCOCCOCCOCCOCC2)cc1 (stereo unspecified) | -4.6% | 0.1% | · | -2.7% | -1.6% | -2.3%
COc1cccc(C(=O)Nc2ccc(NC(C)=O)cc2)c1 | 27.2% | 15.1% | 16.9% | ? | ? | ?
COc1ccc(/C=C/C(=O)CCC(=O)O)cc1 | 2.82µM* | ? | · | 6.75µM* | 9.1% | ?
CN(C)S(=O)(=O)c1cccc(-c2nn(-c3ccccc3)cc2/C=C2\SC(=S)NC2=O)c1 | -4.4% | -3.4% | -57.0% | -17.5% | -9.8% | 23.1µM*
COc1ccccc1C(=O)Nc1nnc(SCC(=O)Nc2ccc3c(c2)oc2ccccc23)s1 | 2.82µM* | 3.98µM* | 22.4µM* | 1.9µM* | ? | ?
Cc1cccc(-c2nnn3c2nc(NCCc2ccc(S(N)(=O)=O)cc2)c2ccccc23)c1 | -5.7% | 1.6% | 12.0% | 1.5% | 12.6% | 2.59µM*
COc1ccc(CNC(=O)c2cc(Nc3ccc(C)cc3C)nc3ccccc23)cc1 | · | · | -11.3% | 8.49µM* | · | ·
COc1ccc(C2NC(=S)NC3=C2CCCC3=C2SCCS2)cc1 (stereo unspecified) | 15.7% | -2.7% | -6.6% | -13.1% | ? | ?
Oc1cc(Nc2ccccc2)cc2cccnc12 | 7.9% | -3.6% | · | -0.4% | 1.3% | -2.3%
CCCn1c(SCC(=O)Nc2sc(C)c(C)c2C#N)nnc1C(C)C | 10.5% | -1.6% | · | -11.9% | -1.2% | 20.6µM*
SMILES | Rab9 prom act | NPC1 promoter act | SMN2 splice enh | FLuc modulator | ELG1 genotox | ELG1 DNA repair
COc1ccc(Cc2noc(-c3ccc(OC)c(OC)c3)n2)cc1OC | -5.3% | 0.5% | -32.5% | -6.5% | -3.0% | 20.6µM*
COc1ccc(C(=O)Nc2cc(C)c(NC(=O)c3ccccn3)cn2)cc1 | ? | ? | · | 1.07µM* | 2.5% | ?
Cc1ccccc1C(=O)NNC(=O)/C=C/c1ccccc1 | 4.4% | 0.3% | 18.3% | -5.6% | 1.5% | 24.7%
Cc1ccc(NC(=S)NCCc2ccccc2)nc1 | ? | 27.5% | 25.1µM* | 16.9µM* | ? | ?
CCOc1ccc(C(=O)COC(=O)c2cccc(-n3cnnn3)c2)cc1 | ? | ? | · | 2.69µM* | 22.6% | ?
COc1ccccc1NC(=O)Cc1nnc(SCC(=O)NC2CCCCC2C)n1C (stereo unspecified) | -4.2% | -4.4% | · | -2.6% | 0.4% | -0.8%
CCOC(=O)N1CCC(Nc2nc(OC)nc(OC)n2)CC1 | 2.5% | 3.2% | -9.5% | -0.7% | -1.2% | 7.7%
O=C(O)c1ccc(N2CCOCC2)c(N2C(=O)C3C4C=CC(C4)C3C2=O)c1 (stereo unspecified) | -4.4% | -2.9% | 3.4% | 0.4% | -1.4% | -15.8%
O=C(Nc1cccc(Cl)c1)OCc1cncs1 | 24.4% | 12.7% | -23.0% | -18.1% | 3.1% | 17.6%
COCCn1c(Br)nc2c1c(=O)n(C)c(=O)n2C | 8.8% | -2.0% | · | 3.4% | 0.7% | 6.2%
O=C(N/N=C/c1ccccn1)c1cc(-c2ccc(Cl)cc2)nc2ccccc12 | -3.9% | -0.4% | -81.2% | 6.75µM* | 17.3% | ?
COC(=O)C1CCN(C(=O)C2CCC(=O)N(CCCc3ccccc3)C2)CC1 (stereo unspecified) | -4.2% | -3.6% | · | 0.2% | -0.5% | 14.2%
CCCCCc1nnc(NC(=O)Cc2ccc([N+](=O)[O-])cc2)s1 | -9.7% | -0.7% | · | 0.2% | -0.2% | -8.1%
CC(C)C1Cc2c(C#N)c(N)sc(=S)c2CO1 (stereo unspecified) | 0.8% | -3.2% | 2.0% | -5.6% | 4.4% | 9.0%
CC(OC(=O)CC1CCCC1)C(=O)Nc1ccc(Cl)cn1 (stereo unspecified) | -6.5% | -2.3% | · | 2.1% | -0.8% | 14.0%
N#Cc1c(-c2ccccc2)nc(-c2ccccc2)nc1N1CCOCC1 | -1.9% | -3.1% | -9.5% | -0.4% | 0.4% | 14.6µM*
Cc1ccc(-c2nnc(Cc3ccc(Cl)cc3)o2)cc1 | 28.4% | 23.4% | 21.3% | 16.9µM* | 16.4µM* | ?
CCc1ccc(C(=O)N2CCN(c3ccc(NC(=O)c4cccnc4)cc3)CC2)cc1 | 9.8% | -1.5% | · | -0.1% | -16.4% | 23.1µM*
